Source: PubChem (National Center for Advancing Translational Sciences (NCATS))
Most compounds without a hit are left out; they make up all but 19% or so of the library.
TGFb inhibitor: inhibitors of TGF-b signaling | Potency, µM (series often up to 46.1 µM), actives largely listed as inhibitors | actives 1.2% (n = 410,000) | HepG2 CAGA-GFP TGF-b/SMAD3 reporter, GFP fluorescence, 18 h; TGF-beta stimulated, 500 pg/mL final; also: nearly all actives have a fitted effect of over 65% in size
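Read-out: total well GFP (ex488/em500-530) summed from mean per-cell fluorescence. Cells: HEPG2 CAGA-GFP, 1% FBS DMEM, 18 h at 37 degrees C with 500 pg/mL final TGF-beta. Unstimulated wells served as the full-inhibition control; stimulated DMSO wells = 0%.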
ASM inhibitor: human S-ASM enzyme inhibition | P17405 | placental ASM, HMU-PC fluorogenic substrate, 60 min | Potency, µM (titrated, usually from 57.5 µM), actives largely listed as inhibitors | actives 0.006% (n = 340,000) | AID 504937
Target sequence (P17405 47-631 limits assumed): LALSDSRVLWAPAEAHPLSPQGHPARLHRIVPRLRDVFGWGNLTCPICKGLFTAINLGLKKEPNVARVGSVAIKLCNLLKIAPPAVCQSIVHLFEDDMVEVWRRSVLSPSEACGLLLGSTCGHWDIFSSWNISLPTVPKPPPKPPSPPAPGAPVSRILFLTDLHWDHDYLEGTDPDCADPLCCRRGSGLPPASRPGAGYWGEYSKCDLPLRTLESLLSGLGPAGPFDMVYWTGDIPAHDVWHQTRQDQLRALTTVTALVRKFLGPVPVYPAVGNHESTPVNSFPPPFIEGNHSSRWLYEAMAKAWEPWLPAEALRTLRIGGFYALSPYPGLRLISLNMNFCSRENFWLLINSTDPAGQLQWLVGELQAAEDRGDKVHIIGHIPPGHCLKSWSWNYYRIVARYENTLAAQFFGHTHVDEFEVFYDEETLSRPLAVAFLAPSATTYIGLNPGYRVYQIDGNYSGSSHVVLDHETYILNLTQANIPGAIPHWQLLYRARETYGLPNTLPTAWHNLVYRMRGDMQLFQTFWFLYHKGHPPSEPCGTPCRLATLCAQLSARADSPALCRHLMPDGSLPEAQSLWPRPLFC
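qHTS format. ASM enzyme prepared from human placenta hydrolyses the fluorogenic substrate HMU-PC0 (9 uM final) over 60 min at 37 °C after a 10 min compound preincubation.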
IL1B secr inh: inflammasome signaling inhibition, IL-1 beta readout | activity change, % at 57.5 µM | actives 4.7% (n = 360,000) | THP-1 LPS/ATP IL-1B secretion, AlphaLISA, 16 h; stronger effect = lower value; in the data active = activity change below about -50%; inconclusive = mostly about -30% to -49%
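Secreted IL-1B measured by AlphaLISA bead assay after 16 h compound exposure of THP-1 cells; compounds (final up to 57.5 uM) added 1 h before LPS (250 ng/mL) and ATP (1.25 mM) stimulation; lower signal means less secretion.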
DT40 TDP1 CPT: DT40-hTDP1 cell growth loss with CPT; actives 12% (n = 420,000); Potency, µM (titrated, usually from 46.2 µM), actives largely listed as inhibitors; chicken DT40 Tdp1-/-;hTDP1 cells + 20 nM CPT, ATP luminescence, 48 h; also: nearly all actives have a fitted effect of over 55% in size
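Cell growth measured by CellTiter-Glo luminescence after a minimum 48 h, 37 C compound exposure with 20 nM CPT in Tdp1-knockout DT40 cells stably expressing hTDP1, seeded 400/well; qHTS titration format.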
TDP1 cell noCPT: qHTS for Inhibitors of human tyrosyl-DNA phosphodiesterase 1 (TDP1): qHTS in cells in absence of CPT. Potency, µM (series often up to 46.2 µM), hits mostly inhibitors. actives 15% (n = 420,000). DT40 Tdp1-/- hTDP1 cells, no CPT, ATP luminescence, 48 h. AID 686978, 2013; also: nearly all actives have a fitted effect of over 55% in size
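Chicken DT40 Tdp1-/- cells stably complemented with human TDP1 were seeded at 400 cells/well with DMSO in place of 20 nM camptothecin. After compound pinning, cells grew at least 48 hr at 37 °C; viability read by CellTiter-Glo luminescence.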
HepG2 tox-1: counter-screen for TGF-b inhibitors: cytotoxicity in HepG2 cells | HepG2 CAGA-GFP viability, ATP luminescence, 18 h | Potency, µM (series often up to 46.1 µM), actives largely listed as cytotoxic | actives 0.76% (n = 410,000) | AID 588856
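CellTiter-Glo luminescence gave cytotoxicity after 18 hours at 37 degrees C. The cells were HepG2 CAGA-GFP in 1% FBS DMEM, stimulated with 500 pg/mL TGF-beta after compound addition. %Activity was normalised to no-cell wells (complete cell-killing) and DMSO (no toxicity), and curves were fitted and classified.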
TGFb CAGA inh: TGF-b pathway inhibition, cherry-pick retest. actives 63% (n = 1,600). HepG2 CAGA-GFP TGF-b reporter, GFP fluorescence, 18 h; cells stimulated with TGF-beta, 500 pg/mL. AID 720534. Potency, µM (highest dose often 46.1 µM), actives largely listed as inhibitors. shares compounds with TGFb inhibitor; also: nearly all actives have a fitted effect of over 65% in size
HepG2 tox-2: toxic to HepG2 cells in TGF-b counterscreen | shares compounds with TGFb inhibitor | HepG2 CAGA-GFP viability, ATP luminescence, 18 h; cells stimulated with TGF-beta, 500 pg/mL | Potency, µM (titrated, usually from 46.1 µM), most hits filed as inhibitors | actives 27% (n = 1,600); also: nearly all actives have a fitted effect of over 70% in size
TGFb CCL64 inh: blocks TGF-b signaling in CCL64 reporter cells; Potency, µM (titrated, usually from 46.1 µM), usual class: inhibitors; shares compounds with TGFb inhibitor; CCL64 CAGA-GFP reporter, TGF-b stimulated, GFP fluorescence, 18 h; actives 41% (n = 1,600); also: nearly all actives have a fitted effect of over 65% in size
TGFb COP inh: blocks TGF-b signaling in HepG2 COP reporter; shares compounds with TGFb inhibitor; HepG2 COP-GFP TGF-b reporter, GFP fluorescence, 18 h; cells stimulated by added recombinant TGF-beta; Potency, µM (top dose mostly 46.1 µM), actives largely listed as inhibitors; actives 3% (n = 1,600); AID 720537; also: nearly all actives have a fitted effect of over 70% in size
Hits are given with their value; – = inactive; ? = inconclusive; · = no result given. Unless noted, calls follow the shape of the dose curve; as a rule, active = well fitted curve in the direction sought with a large enough effect; inconclusive = small, poorly fitted or top-dose-only effect, or another doubt; inactive = no such curve, though single readings can be large; an effect the other way counts as inactive or inconclusive.

SMILES	TGFb inhibitor	ASM inhibitor	IL1B secr inh	DT40 TDP1 CPT	TDP1 cell noCPT	HepG2 tox-1	TGFb CAGA inh	HepG2 tox-2	TGFb CCL64 inh	TGFb COP inh
CC(C)(C)c1ccc(Cn2c(=O)cnc3ccccc32)cc1	10µM	–	–	16.4µM	16.4µM	–	18.4µM	?	–	–
COC(=O)c1sccc1NC(=O)CN1CCN(c2ccc(F)cc2)CC1	11µM	–	–	?	?	–	?	?	–	–
CC(=O)Nc1ccc(S(=O)(=O)N2CCC(C(=O)NCCc3c[nH]c4ccccc34)CC2)cc1	–	–	–	–	–	–	·	·	·	·
CN(Cc1ccc(O)cc1)C1CCCCC1	–	–	–	–	–	–	·	·	·	·
CC=Cc1cc2c(c(=O)o1)C(=O)C(O)C(C)O2 (stereo not drawn)	11.2µM	–	-100.8	3.66µM	2.91µM	–	5.17µM	20.6µM	?	–
CCOC(=O)[C@H]1[C@H]2COc3ccc(OC)cc3[C@@H]2N2C(=O)c3ccc(Cl)cc3NC(=O)[C@@]12C	–	–	–	?	?	–	·	·	·	·
Cn1cc(CCC(=O)NC2CC(C)(C)Cc3c2cnn3-c2ccc(F)cc2)cn1 (stereo not drawn)	–	–	–	?	?	–	·	·	·	·
COc1ccc(C2=NN3C(C2)c2ccccc2OC3c2cccs2)cc1 (stereo not drawn)	–	–	–	–	–	–	·	·	·	·
CCOc1ccccc1N(C(=O)c1ccccc1Cl)C1=NC(C)(C)CS1	–	–	–	–	?	–	·	·	·	·
O=[N+]([O-])c1ccc(S(=O)(=O)c2cccc(C(F)(F)F)c2)nc1	6.31µM	–	-102.4	2.59µM	0.651µM	12.6µM	3.66µM	7.31µM	2.59µM	16.4µM
CCCOc1ccc(C(=O)Nc2ccc3oc(-c4ccncc4)nc3c2)cc1	–	·	·	?	?	–	·	·	·	·
COc1ccc(CNC(=O)C[C@H]2C[C@H](C(=O)N3CCOCC3)[C@@]3(CCC4CCCC4)c4[nH]c5cc(-c6ccco6)ccc5c4CCN3C2=O)cc1OC	12.6µM	–	?	18.4µM	?	–	6.51µM	–	?	–
COCCNC(=S)N/N=C/c1ccc(-c2ccc([N+](=O)[O-])cc2)o1	–	–	–	?	–	–	·	·	·	·
O=S(=O)(NCC(Nc1ccccc1)c1ccccc1)c1ccc(Cl)cc1 (stereo not drawn)	10µM	–	-79	?	29µM	–	?	–	–	–
CCOc1ccc(CN2CCN(C(=O)c3cccc4ccccc34)CC2)cc1	?	–	-83.1	?	?	–	9.2µM	?	–	–
O=C(Cc1cccc2ccccc12)Nc1ccccc1Br	–	–	–	–	–	–	·	·	·	·
CCN(CC)C(=O)c1nc[nH]c1C(=O)N1CCN(c2ccccc2)CC1	?	–	–	?	?	–	–	–	–	–
CCOC(=O)c1[nH]c(C)c(C(=O)N2CCN(c3ccccc3OC)CC2)c1C	–	–	–	?	?	–	·	·	·	·
COC(=O)[C@@]1(Cc2ccccc2)[C@H]2C(=O)N(Cc3ccccc3)C(=O)[C@H]2[C@H]2CN=C(SCC3CC3)N21	11.2µM	–	–	?	23.1µM	–	?	?	?	–
CCOC(=O)c1ccc(NC(=O)Oc2cc(C)c(Cl)cc2C(C)C)cc1	–	–	–	?	?	–	·	·	·	·
O=C(NCc1cccnc1)c1nn(-c2ccc(Cl)cc2)nc1CO	–	·	·	–	?	–	·	·	·	·
O=C(Nc1ccc(F)cc1F)c1cc(CN2CCOCC2)on1	–	·	·	–	–	–	·	·	·	·
COc1cc2nc(SCc3ccc(C)cc3)n3nc(CCn4nc(C)cc4C)nc3c2cc1OC	–	·	·	–	–	–	·	·	·	·
O=CNc1cc(-c2ccoc2)cn2c(-c3ccc(F)cc3)cnc12	10µM	·	–	13µM	23.1µM	–	?	–	?	–
CCCOc1ccc(F)cc1-c1cc(C(=O)Nc2ccc(C)c(NS(C)(=O)=O)c2)[nH]n1	18µM	·	–	16µM	23µM	–	?	?	23µM	–
SMILES	TGFb inhibitor	ASM inhibitor	IL1B secr inh	DT40 TDP1 CPT	TDP1 cell noCPT	HepG2 tox-1	TGFb CAGA inh	HepG2 tox-2	TGFb CCL64 inh	TGFb COP inh
O=C1c2cccc(OCc3ccc(F)cc3)c2CCN1Cc1ccc(F)cc1	6.3µM	–	-68	?	12µM	–	23µM	?	13µM	–
O=C(/C=C/c1cccc([N+](=O)[O-])c1)c1cccs1	8.91µM	–	-88.1	3.66µM	2.31µM	–	11.6µM	18.4µM	5.8µM	–
O=C(Nc1ccc(S(=O)(=O)NC2=NCCCCC2)cc1)c1ccc([N+](=O)[O-])s1	7.1µM	·	-57	5.2µM	10µM	–	12µM	?	21µM	–
Cc1ccnc(Nc2nc(-c3sc(C)nc3C)cs2)c1	6.3µM	–	-100	15µM	?	3.2µM	9.2µM	7.3µM	?	–
CS(=O)(=O)c1ccc2nc(NC(=O)Nc3cccc(Cl)c3)sc2c1	2.24µM	–	-81.0	16.4µM	23.1µM	–	16.4µM	?	?	–
Cn1cc(-c2cnc3c(NC=O)cc(-c4cccc(C(F)(F)F)c4)cn23)cn1	11.2µM	·	–	?	20.6µM	–	23.1µM	–	?	–
COc1cc(C(=O)Oc2ccccc2/C=N/NC(=O)c2ccc(C)cc2)cc(OC)c1OC	13µM	–	–	1µM	0.65µM	–	?	?	–	–
C[C@]12c3[nH]c4cc(-c5ccco5)ccc4c3CCN1C(=O)[C@@H](CC(=O)NCC13CC4CC(CC(C4)C1)C3)C[C@@H]2C(=O)N1CCOCC1	10µM	?	–	?	?	–	9.2µM	?	?	–
O=C(Nc1c(Cl)ccc2nsnc12)c1ccc([N+](=O)[O-])o1	10µM	–	-98	?	?	13µM	8.2µM	?	?	?
